# Screening data deposited in PubChem by National Center for Advancing Translational Sciences (NCATS).
# This is a sample that favours compounds with a hit; in the whole collection about 19% have one here.
# TDP1 inh: inhibitors of human tyrosyl-DNA phosphodiesterase TDP1; Q9NUW8; recombinant TDP1, AlphaScreen DNA substrate cleavage; Potency, µM (top dose mostly 130 µM), without a hit: at the highest dose activity change, negative = inhibition, usual class: inhibitors; 350,000 tested, 0.28% active; AID 485290; also: potency is read from the fitted curve at half-maximal effect; nearly all actives have a fitted effect of over 40% in size
# Target sequence (Q9NUW8 whole entry, looked up): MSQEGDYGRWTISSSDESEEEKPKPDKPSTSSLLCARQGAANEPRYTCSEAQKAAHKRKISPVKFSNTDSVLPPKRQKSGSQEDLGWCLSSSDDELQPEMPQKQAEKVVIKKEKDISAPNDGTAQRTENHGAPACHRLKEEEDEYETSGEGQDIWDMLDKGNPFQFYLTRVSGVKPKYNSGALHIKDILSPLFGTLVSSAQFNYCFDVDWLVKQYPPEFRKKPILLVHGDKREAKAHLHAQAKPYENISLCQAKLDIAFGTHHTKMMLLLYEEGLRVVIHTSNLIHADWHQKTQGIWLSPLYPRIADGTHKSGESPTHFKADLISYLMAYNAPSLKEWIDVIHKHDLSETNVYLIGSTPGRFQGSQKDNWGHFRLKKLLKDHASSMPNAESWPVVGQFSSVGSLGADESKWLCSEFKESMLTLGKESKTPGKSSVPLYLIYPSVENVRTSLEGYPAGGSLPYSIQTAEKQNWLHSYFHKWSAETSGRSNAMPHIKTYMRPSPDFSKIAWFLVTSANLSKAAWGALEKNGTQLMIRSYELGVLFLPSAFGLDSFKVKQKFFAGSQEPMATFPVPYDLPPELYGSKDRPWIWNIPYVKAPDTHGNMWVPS
#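 Compounds were preincubated with Tdp1 (1 nM final) for 15 min at room temperature before substrate (15 nM final) started a 5 min reaction; beads (10 ug/ml final) were then added for 10 min before AlphaScreen detection.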
# DT40 TDP1 no CPT: qHTS for Inhibitors of human tyrosyl-DNA phosphodiesterase 1 (TDP1): qHTS in cells in absence of CPT | DT40 Tdp1-/- hTDP1 cells, no CPT, ATP luminescence, 48 h | 420,000 tested, 15% active | Potency, µM (top dose mostly 46.2 µM), for inactives: at the top dose activity change, negative = growth inhibition, most hits filed as inhibitors | AID 686978, 2013; also: potency is read from the fitted curve at half-maximal effect; nearly all actives have a fitted effect of over 55% in size
#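 Camptothecin absent (DMSO only). Human TDP1-complemented DT40 knockout cells, 400 cells/well, 37 °C for minimum 48 hr; ATP measured via CellTiter-Glo, 30 min dark incubation, luminescence.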
# IL-1B inflam inh: inhibitors of inflammasome signaling (IL-1 beta secretion); AID 743279; 360,000 tested, 4.7% active; THP-1 LPS/ATP IL-1B secretion, AlphaLISA, 16 h; stronger effect = lower value; activity change, % at 57.5 µM; in the data active = activity change below about -50%; inconclusive = mostly about -30% to -49%
#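 Secreted IL-1B measured by AlphaLISA bead assay after 16 h compound exposure of THP-1 cells; compounds (final up to 57.5 uM) added 1 h before LPS (250 ng/mL) and ATP (1.25 mM) stimulation; lower signal means less secretion.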
# Giardia kill: kills Giardia lamblia; activity change, % at 7.66 µM, hits read low; Giardia lamblia trophozoite viability; AID 540267; 340,000 tested, 0.15% active; in the data active = activity change below about -80%; inconclusive = between about -30% and that limit;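 also: parasites exposed to compound for two days anaerobically before the ATP read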
#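 Giardia lamblia trophozoites (100 cells/well) were incubated with compounds for 48 h at 37 deg C under anaerobic conditions. Viability was read as ATP content by one-step luminescence after 15-30 min at room temperature.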
# DT40 TDP1 CPT: DT40-hTDP1 cell growth loss with CPT; chicken DT40 Tdp1-/-;hTDP1 cells + 20 nM CPT, ATP luminescence, 48 h; Potency, µM (titrated, usually from 46.2 µM), inactives show at the top dose activity change, negative = growth inhibition, actives largely listed as inhibitors; 420,000 tested, 12% active; also: potency is read from the fitted curve at half-maximal effect; nearly all actives have a fitted effect of over 55% in size
#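 Chicken DT40 Tdp1-/- cells stably complemented with human TDP1 were seeded at 400 cells/well in medium containing 20 nM camptothecin, exposed to pin-transferred compounds, and grown at 37 °C for at least 48 hr. Viability was read as ATP luminescence.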
# ELG1 repair inh: inhibitors of ELG1-dependent DNA repair in HEK293T cells. HEK293T ELG1-luciferase reporter, luminescence, 16 h; DNA damage induced by 5-fluorouridine. Potency, µM (highest dose often 46.1 µM), for the others: at the top dose activity change, negative = inhibition, hits mostly inhibitors. 330,000 tested, 2.3% active; also: potency is read from the fitted curve at half-maximal effect; nearly all actives have a fitted effect of over 55% in size
#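 Cells (2,000 per well) received 5-fluorouridine plus test compound or DMSO and were incubated 16 hr at 37 °C, 5% CO2. Luciferase activity was read by luminescence 30 min after ONE-Glo addition; signal suppression marked inhibition of damage-induced ELG1 function.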
# Starred values were filed as active, the others as inactive; ? = inconclusive; / = no result given. Unless noted, calls follow the shape of the dose curve; as a rule, active = well fitted curve in the direction sought with a large enough effect; inconclusive = small, poorly fitted or top-dose-only effect, or another doubt; inactive = no such curve, though single readings can be large; an effect the other way counts as inactive or inconclusive. % is scaled to controls: 0 for no effect and ±100 for the full control effect.
SMILES,TDP1 inh,DT40 TDP1 no CPT,IL-1B inflam inh,Giardia kill,DT40 TDP1 CPT,ELG1 repair inh
O=C(CCn1cnc2ccccc21)N/N=C/c1ccccc1O,5%,23µM*,253,-2,?,?
CCc1ccccc1Nc1nn2c(=O)c3ccc(C(=O)NCCC4=CCCCC4)cc3nc2s1,3%,15µM*,/,/,16µM*,/
COc1ccc(C2=NOC(Cn3nc(C(=O)NCc4cccc(C(F)(F)F)c4)cc3-c3ccccc3)C2)cc1 (centres undefined),-2%,?,-6,?,18µM*,-26%
O=C(COc1ccccc1)Nc1nnc(SCc2cc(=O)c3ccccc3[nH]2)s1,-3%,?,/,/,-23%,/
COc1cccc2c(=O)cc(C)n(CC(=O)Nc3ccccc3C)c12,4%,15µM*,4,-4,?,?
Cc1ccnc(NC(=O)CCC(=O)c2cc(C)sc2C)c1,/,-8%,15,8,-19%,0%
COc1cccc(NC(=O)CN2C(=O)NC(Cc3c[nH]c4ccccc34)C2=O)c1 (centres undefined),5%,-25%,-9,-8,?,?
COc1ccccc1NC(=O)Nc1nc(CC(=O)N2CCN(c3ccccc3)CC2)cs1,-1%,?,?,-17,16µM*,?
Cc1ccc(Cn2ncc3c(N4CCN(C5CCCC5)CC4)ncnc32)cc1,6%,-26%,12,12,?,-18%
COc1ccc2cc(C(c3nnnn3CCc3ccccc3)N3CCCC(C)C3)c(=O)[nH]c2c1 (centres undefined),-1%,?,-85*,3,?,-17%
CNc1ncncc1-c1ccccc1C(F)(F)F,/,-17%,/,/,1%,/
Cc1ccc(Cl)cc1-n1c(SCC(=O)NCCC2=CCCCC2)nc2n[nH]c(C)c2c1=N,-2%,-23%,0,-7,?,3%
Cc1cc(C)c(C(O)c2ncc(-c3ccccc3F)[nH]2)c(C)c1 (centres undefined),/,?,-20,/,15µM*,/
CCOC(=O)c1sc(N2C(=O)c3oc4ccccc4c(=O)c3C2c2ccc(C(C)(C)C)cc2)nc1C (centres undefined),6%,0%,/,/,7%,/
Clc1cccc(CNc2ccn3nc(-c4cccc(OCc5ccccc5)c4)cc3n2)c1,/,?,-27,/,?,/
O=C(Nc1ccc(Br)cc1)c1cccc(S(=O)(=O)Nc2ccc(Br)cc2)c1,6%,/,/,/,/,/
COc1ccc(CC(=O)OCC(=O)NCCc2ccccc2)cc1OC,0%,-11%,-4,3,-4%,?
CCc1cc(-c2cnnn2CCc2c[nH]c3ccccc23)ccc1-c1cn(CC(C)C)nn1,/,?,-11,/,?,/
CCOC(=O)/C(C#N)=C/C=C1\C=Cc2ccccc2N1CC,1%,23µM*,?,5,21µM*,?
COc1ccc2[nH]cc(CCNc3ncncc3-c3ccoc3)c2c1,/,7.3µM*,/,/,4.6µM*,/
CCOc1ccc(NC(=O)CC2C(=O)N(c3ccccc3)C(=O)N2Cc2cccc(OC)c2)cc1 (centres undefined),3%,21µM*,/,/,10µM*,/
Cc1cc(C)n(-c2nnc(NC(C)(C)C)nn2)n1,3%,-13%,17,-14,5%,?
Cc1ccc(OCC(=O)N2CCN(c3nnc(-c4ccccc4)c4ccccc34)CC2)cc1,5%,?,-73*,-5,?,?
CCCCc1c(-c2ccccc2OC)ncn1CCc1ccccc1Cl,/,15µM*,-62*,/,7.3µM*,/
CCN1CCN(C(=O)c2ccc3c(c2)N(Cc2cc(C)ccc2C)C(=O)c2ccccc2S3=O)CC1 (centres undefined),3%,16µM*,/,/,18µM*,/
SMILES,TDP1 inh,DT40 TDP1 no CPT,IL-1B inflam inh,Giardia kill,DT40 TDP1 CPT,ELG1 repair inh
CCC(C)NC(=O)c1cccc(OCc2c(C)noc2C)c1 (centres undefined),5%,9%,-16,-8,11%,-11%
COc1ccc(NC(=O)C2CCN(Cc3cnn(-c4ccccc4)c3-n3cccc3)CC2)cc1OC,3%,?,?,-16,?,/
Cc1cccc(OCCN2C(=O)c3ccccc3C2=O)c1,/,9%,49,14,-13%,?
COc1cccc(Cn2nc3c4cc(F)ccc4n(Cc4ccc(F)cc4)cc-3c2=O)c1,/,?,22,-3,-9%,1%
CCC1CCc2sc(C(=O)N(C)CC(=O)Nc3cccc(OC)c3)cc2C1 (centres undefined),2%,?,0,11,?,-22%
COc1cccc2c1OCC(CN1CCN(CCC(C)C)C(CCO)C1)=C2 (centres undefined),3%,-21%,10,7,22%,9%
COC(=O)C1=C(C)NC(C)=C([N+](=O)[O-])[C@@H]1c1ccccc1C(F)(F)F,10%,30µM*,/,/,30µM*,/
